This note sets out measurements from the supplement of paper PMC6555819.

For this test, the system named is VDR:RXRa (NR concentration 270 nM, RXRa partner concentration 90 nM). Description: PBM binding z-score (relative to random genomic background probes); higher = stronger binding; sequences stand for … in GC…GCGATTGACAGCGTAGAATGAAGG
As to the method:
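Protein-binding microarray (Agilent 4x180K custom design, double-stranded 60-nt probes: 5' GC cap, 34-nt variable region, 24-nt constant primer region; full probe sequence given). Purified or IVT nuclear receptor:RXRα heterodimers (3:1 NR:RXRα, mostly 270:90 nM) or homodimers were incubated for 1 h in PBS with 2% milk and no ligand, then detected with Alexa488 antibodies. Fluorescence from o1-orientation probes (~5 replicates averaged) was converted to z-scores against 500 random hg19 background probes. Variable regions are seed direct-repeat (DR0–DR5) sites, all their single-nucleotide variants and half-site ablations.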
AGAATGAGGTTCTTAAGATCAGGGAATTGCGGTC had a PBM binding z-score of 0.0724.

The sequence CCTAGCAGGCCAATCTGGGTCACACAAGGCTTGA registered a PBM binding z-score of 1.09.

Turning to GATTCAGGGTCAAGGCCAGAGTACGCGTATTGAT, the PBM binding z-score amounted to 4.89.

Turning to AGAATGAAGTTACCAAAGATCAGGGAAACGCTTG, the PBM binding z-score was -0.38.

Consider GCTAGCAGGCCATTTGGGTCACTCGATGACGGGC, for which the PBM binding z-score was determined as 0.762.

CCTAGTTGGTCAAGGTCACACTCGCTATAGGTAC came in with a PBM binding z-score of 3.99.

CTACCAAGGTGAACAAGGTCGCTGATTACTATTC: the PBM binding z-score is 5.5.

CCAGACAGGTGAGTAGGTAACTCAGCCTCGATTA yielded a PBM binding z-score of -0.168.

TCGAGTAGGTTAGGGGTATTCAGAATGGCGTCGA yielded a PBM binding z-score of 0.154.

The sequence ACAGACAGGTGATGAAGCTAACTCAGGCTATCAT came in with a PBM binding z-score of -0.278.

The sequence TCGAGTAGGTTAGTCGGGGCCTTCAGCCAACATA yielded a PBM binding z-score of -0.158.

Consider CCAACTAGGTCAAAGGTCAAAGTCGAGCCAACCA, for which the PBM binding z-score came to 6.81.

For the sequence CCACCAAGGTGAACAAGGTCGTTGATTACTATTC, the PBM binding z-score amounted to 6.23.

CCGACTGGGGCTAAGGTTACCATACTCAGTACGA yielded a PBM binding z-score of 0.0865.

With TAGCCTAGGTAATGCGGGCCAGTATAGTGTCGGC, the PBM binding z-score is -0.839.

For the sequence CCTTACGGGTCATGAGGTTATAGCACGACGAGCG, the PBM binding z-score was 4.92.

Regarding CTCGAAAGTTCGTGCTCAGGTGAGTATACCAAAC, the PBM binding z-score stood at 1.71.

In the case of CCGACTGGGCCAAAAAGGTCATTGATGCCGATAA, the PBM binding z-score amounted to 4.64.

GCGACTGGGGCAACGCAGGTTACCATAAGGTTGG returned a PBM binding z-score of -0.0248.

CCGACTGGGGCAAGGTTGCCATAACGCACAGCCA came in with a PBM binding z-score of -0.351.

CGTCCAAGGTCAAGGCCAGTGAAAGAGACTCGAA: the PBM binding z-score was 3.69.

Sequence TCTGCTAGGTCAGTTGGTCAGCTAGCGAGCTGCC displayed a PBM binding z-score of -0.184.

Consider AGAATGAGGTTATACGTACATCAGGGAAGAAAGT, for which the PBM binding z-score worked out at 1.67.

Turning to TGAATGAGGTTATAAGATCAGGGACCGTTGCAAA, the PBM binding z-score was determined as 1.25.

With GGAACGAGGGCAAGTTGATAGCGGAGTTTGATGG, the PBM binding z-score was 0.636.

The sequence TCGAGTAGGTGAGTCGGGGCATTCAGCCAACATA registered a PBM binding z-score of 1.68.

In the case of CCTACTGGGCCACGAAAGGTCATTCATTCAGTGA, the PBM binding z-score turned out to be 4.43.

ACCGACAGGTGATGAAGGTAACTCAGGCTATCAT gave a PBM binding z-score of -0.148.

TCTTGTAGATCAAAGGTTAAGATAGCCGAAGCCT returned a PBM binding z-score of 1.49.

In the case of TGAATGAGGTTAAAGTTCAGGGAACGTGGCGTCG, the PBM binding z-score turned out to be 4.37.

Consider ACTATTAGTTGAGACGAGGGCAACCTATAGGTTG, for which the PBM binding z-score is 0.781.

The sequence ACTAGTTGGTCAGCTGAGGTCATACACAATTCGG had a PBM binding z-score of 4.73.

In turn, CGTCTAAGGTCAATGCTAGGTCAGTGAAAGCATT had a PBM binding z-score of 5.23.

GCTTGTAGATCAAAGTTAAGAAAGACTAAGCTAA yielded a PBM binding z-score of -0.483.

On to TCGAGTCGGTTAGTCGGGGCATTCAGCCAACATA, for which the PBM binding z-score was 0.217.

With TAGCCTAGGTCAGATCGCGCCAGTATACGCTATA, the PBM binding z-score is 0.314.

As to TTACCAAGGGGAAAGGTCGTTGATGCACGCCTTG, the PBM binding z-score was found to be 1.98.

Regarding CCGACTGGTGCAGAAAGGTTACCATACCATCCGG, the PBM binding z-score worked out at 0.685.

Sequence TCTGCTAGGTGAACGATGGTCAGCTAATCTGCTA returned a PBM binding z-score of -0.621.

For TCTTGTAGATCAAGCTGGTTAAGAAAGCCTGAGT, the PBM binding z-score worked out at 0.112.
